According to PubChem BioAssay (NCATS):
Results filed as inconclusive are left out. Where a call stands in place of a potency, no number is given. The source made the active and inactive calls. Unless noted, calls follow the shape of the dose curve; as a rule, active = well fitted curve in the direction sought with a large enough effect; inconclusive = small, poorly fitted or top-dose-only effect, or another doubt; inactive = no such curve, though single readings can be large; an effect the other way counts as inactive or inconclusive.

Legend:
[1] = molecular target: Glutathione peroxidase 1 (Homo sapiens) (UniProt P07203); assay: Primary qHTS Assay for Inhibitors of Recombinant Selenoprotein Glutathione Peroxidase 1 (GPX1) (AID 1845191); also: nearly all actives have a fitted effect of over 65% in size
Glutathione peroxidase 1 (Homo sapiens), sequence (P07203 whole entry, looked up): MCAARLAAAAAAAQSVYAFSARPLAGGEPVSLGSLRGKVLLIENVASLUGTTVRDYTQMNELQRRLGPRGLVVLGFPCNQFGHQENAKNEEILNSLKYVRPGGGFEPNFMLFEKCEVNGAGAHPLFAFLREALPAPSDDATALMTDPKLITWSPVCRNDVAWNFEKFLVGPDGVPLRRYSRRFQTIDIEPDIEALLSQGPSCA
How it was run: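 NADPH consumption tracked by fluorescence at 340/450 nm between t=0 and t=15 min, room temperature. Final mix: 10 nM GPX1, 100 nM glutathione reductase, 1 mM GSH, 0.5 mM NADPH, 0.5 mM cumene hydroperoxide, 0.01% BSA; 30 min compound–enzyme preincubation.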

[2] = molecular target: Phospholipid hydroperoxide glutathione peroxidase GPX4 (Homo sapiens) (UniProt P36969); assay: Primary qHTS Assay for Inhibitors of Recombinant Selenoprotein Glutathione Peroxidase 4 (GPX4) (AID 1845192); also: series mostly up to about 50 µM; nearly all actives have a fitted effect of over 65% in size
Phospholipid hydroperoxide glutathione peroxidase GPX4 (Homo sapiens), sequence (P36969 whole entry, looked up): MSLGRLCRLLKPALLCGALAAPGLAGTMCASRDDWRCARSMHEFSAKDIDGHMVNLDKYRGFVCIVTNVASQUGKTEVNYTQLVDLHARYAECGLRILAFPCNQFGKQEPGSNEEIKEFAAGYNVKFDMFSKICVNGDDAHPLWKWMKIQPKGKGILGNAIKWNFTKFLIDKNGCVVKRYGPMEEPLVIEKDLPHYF
How it was run: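 NADPH consumption followed by fluorescence at 340/450 nm, t=0 and after 15 min at room temperature. Reaction started with cumene hydroperoxide (0.5 mM final) after 30 min compound–GPX4 preincubation; final 200 nM GPX4, 100 nM GR, 1 mM GSH, 0.5 mM NADPH.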

[3] = qHTS drug screen for cell cycle checkpoint inhibitors in PARPi-resistant BRCA-mutant ovarian cancer cell lines. (AID 1963452; calls by dose curve); conditions: PEO1/OlaR viability, CellTiter-Glo luminescence, 96 h, stronger effect = lower value
How it was run: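 PEO1, PEO4 and PEO1/OlaR ovarian cancer cells, 600 per well, exposed 96 h at 37C to a dilution series. Viability read by CellTiter-Glo luminescence, normalized to DMSO and empty wells; activity summarized as Z-AUC.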

[4] = qHTS for differential inhibitors of proliferation of Plasmodium falciparum line 7G8 (AID 1815);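 also: potency is read from the fitted curve at half-maximal effect; parasite growth measured after three days of incubation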
[5] = qHTS for differential inhibitors of proliferation of Plasmodium falciparum line GB4 (AID 1816); conditions: Potency: Plasmodium falciparum GB4 proliferation inhibition;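 also: potency is read from the fitted curve at half-maximal effect; parasite growth measured after 72 h incubation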
[6] = qHTS for differential inhibitors of proliferation of Plasmodium falciparum line 3D7 (AID 1876); also: potency is read from the fitted curve at half-maximal effect
[7] = qHTS for differential inhibitors of proliferation of Plasmodium falciparum line D10 (AID 1877);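 also: potency is read from the fitted curve at half-maximal effect; parasites grown with compound for 72 h before DNA staining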
[8] = qHTS for differential inhibitors of proliferation of Plasmodium falciparum line Dd2 (AID 1882); conditions: Potency: Plasmodium falciparum Dd2 proliferation inhibition; also: potency is read from the fitted curve at half-maximal effect; nearly all actives have a fitted effect of over 65% in size
How it was run: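 RBC culture, 0.3% parasitemia / 2.5% Hct final; cpd added by pin tool in DMSO; 72 h, 37 C, 5% CO2; lysis buffer + SYBR Green I, o/n RT dark; FI 485/535; norm. to artemisinin 0.29 uM and DMSO.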

[9] = qHTS for differential inhibitors of proliferation of Plasmodium falciparum line W2 (AID 1883); conditions: Potency: Plasmodium falciparum W2 proliferation inhibition;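 also: potency is read from the fitted curve at half-maximal effect; parasites grown with compound for 72 h before lysis and staining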
[10] = qHTS for differential inhibitors of proliferation of Plasmodium falciparum line HB3 (AID 1886); conditions: Potency: Plasmodium falciparum HB3 proliferation inhibition;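 also: potency is read from the fitted curve at half-maximal effect; parasites grown with compound for 72 h before SYBR Green readout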
[11] = molecular target: Nuclear receptor subfamily 1 group I member 3 (Homo sapiens) (UniProt Q14994); assay: Primary qHTS for antagonist of constitutive androstane receptor (CAR) against the NCATS DSHEA and TCM libraries (AID 1794836);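 also: HepG2 cells stably expressing hCAR with CYP2B6 luciferase reporter stimulated by CITCO; series mostly up to about 40 µM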
Nuclear receptor subfamily 1 group I member 3 (Homo sapiens), sequence (Q14994 whole entry, looked up): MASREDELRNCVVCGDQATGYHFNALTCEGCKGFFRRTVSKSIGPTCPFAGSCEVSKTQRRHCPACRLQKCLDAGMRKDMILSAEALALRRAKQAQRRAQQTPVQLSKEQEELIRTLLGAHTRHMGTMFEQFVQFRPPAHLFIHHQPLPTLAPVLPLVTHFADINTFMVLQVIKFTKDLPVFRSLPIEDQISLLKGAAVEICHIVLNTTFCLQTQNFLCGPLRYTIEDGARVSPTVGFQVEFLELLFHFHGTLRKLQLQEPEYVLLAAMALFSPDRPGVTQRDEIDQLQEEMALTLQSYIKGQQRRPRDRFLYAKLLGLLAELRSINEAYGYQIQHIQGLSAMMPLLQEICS
How it was run: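 Antagonist mode: CAR reporter luminescence (ONE-Glo) in HepG2-CYP2B6-hCAR cells stimulated with 48 uM CITCO (final) over 24 h at 37 C, compounds titrated; viability read first by CellTiter-Fluor fluorescence.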

[12] = KB-8-5-11 P-gp reporter qHTS against the NCATS DSHEA and TCM libraries (AID 1919977)
How it was run: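 KB-8-5-11, 500 cells/well, DMEM/10% FBS without colchicine; 4 h attach; cpd titrations, 72 h, 37C/5% CO2; CellTiter-Glo, 30 min RT, luminescence.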

[13] = molecular target: Bile acid receptor (Homo sapiens) (UniProt Q96RI1); assay: qHTS assay for small molecule agonists of farnesoid X receptor signaling (AID 588527; calls by dose curve; also: series mostly up to about 77 µM); conditions: HEK293T FXR-UAS-bla, beta-lactamase ratio, 16 h; stronger effect = higher value
Bile acid receptor (Homo sapiens), sequence (Q96RI1 whole entry, looked up): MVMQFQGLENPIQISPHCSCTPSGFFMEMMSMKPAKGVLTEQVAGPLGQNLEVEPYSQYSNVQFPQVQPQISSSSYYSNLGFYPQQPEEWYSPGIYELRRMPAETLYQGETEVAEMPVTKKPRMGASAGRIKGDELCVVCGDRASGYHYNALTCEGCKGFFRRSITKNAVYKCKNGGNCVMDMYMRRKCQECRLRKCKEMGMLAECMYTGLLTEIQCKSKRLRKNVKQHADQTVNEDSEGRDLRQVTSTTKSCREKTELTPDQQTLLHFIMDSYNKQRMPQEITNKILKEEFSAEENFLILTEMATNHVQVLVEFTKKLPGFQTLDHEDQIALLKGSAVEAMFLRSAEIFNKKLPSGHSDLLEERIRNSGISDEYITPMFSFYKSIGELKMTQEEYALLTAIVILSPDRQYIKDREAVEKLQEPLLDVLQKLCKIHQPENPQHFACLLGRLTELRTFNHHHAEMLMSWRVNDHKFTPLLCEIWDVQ
How it was run: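 Agonist-mode beta-lactamase reporter in GeneBLAzer FXR-UAS-bla HEK293T cells, titration up to 92 uM, 16 h exposure at 37 C, CCF4 fluorescence. Response scaled to DMSO (0%) and 100 uM chenodeoxycholic acid (100%), then Hill-fitted for EC50 and efficacy.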

[14] = molecular target: Peroxisome proliferator-activated receptor delta (Homo sapiens) (UniProt Q03181); assay: qHTS assay for small molecule agonists of peroxisome proliferator-activated receptor delta signaling (AID 588534; calls by dose curve)
Peroxisome proliferator-activated receptor delta (Homo sapiens), sequence (Q03181 whole entry, looked up): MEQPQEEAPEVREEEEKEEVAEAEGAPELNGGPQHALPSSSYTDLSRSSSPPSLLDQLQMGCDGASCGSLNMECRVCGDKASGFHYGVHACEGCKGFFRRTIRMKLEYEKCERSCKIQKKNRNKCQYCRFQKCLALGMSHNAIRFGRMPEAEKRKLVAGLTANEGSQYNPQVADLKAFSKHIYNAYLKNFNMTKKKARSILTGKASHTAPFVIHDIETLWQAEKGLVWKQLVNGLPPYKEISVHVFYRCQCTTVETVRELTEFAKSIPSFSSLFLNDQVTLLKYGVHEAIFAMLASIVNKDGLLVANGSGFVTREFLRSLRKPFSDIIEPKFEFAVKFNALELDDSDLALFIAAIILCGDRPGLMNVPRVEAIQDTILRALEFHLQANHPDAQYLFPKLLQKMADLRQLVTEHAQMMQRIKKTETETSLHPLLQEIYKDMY
How it was run: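 EC50 and efficacy values derive from Hill fits of a concentration series in a beta-lactamase reporter cell assay. Exposure is 18 hrs at 37 C, with CCF4 fluorescence as the readout.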

CN1[C@@H]2CC(O)C[C@H]1[C@@H]1O[C@@H]12 (some centres not stated)
Potency [1]: inactive | Potency [2]: inactive | Z-AUC [3]: 0.552 (inactive) | Z-AUC ([3]; measured here: PEO1 parental Z-AUC): 0.772 | Z-AUC ([3]; measured here: PEO4 Z-AUC): 1.01

CC(=O)C1=C(O)[C@@H]2[C@H]3c4c[nH]c5cccc(c45)C[C@H]3C(C)(C)N2C1=O
Potency [1]: inactive

C[C@]12C=CC(=O)C=C1CCC1C2=CC[C@]2(C)[C@@H](C(=O)CN3CCN(c4cc(N5CCCC5)nc(N5CCCC5)n4)CC3)CC[C@@H]12 (some centres not stated)
Potency [4]: 1.12 µM (active) | Potency [5]: 1.26 µM (active) | Potency [6]: 794 nM (active) | Potency [7]: 1.58 µM (active) | Potency [8]: 10 µM (active) | Potency [9]: 794 nM (active) | Potency [10]: 1.41 µM (active)

CCCCCCCCC[C@@H](O)CC(=O)CCc1ccc(O)c(OC)c1
Potency [11]: inactive | Potency [12]: inactive

COc1cc(/C=C/c2ccccc2)oc(=O)c1
Potency [11]: inactive | Potency [12]: inactive

C=C1CC/C=C(/C)CC[C@@H]2[C@@H]1CC2(C)C
Potency [11]: inactive | Potency [12]: inactive

CC1=C2[C@H](/C=C(\C)C(=O)O)CC[C@@H](C)[C@H]2CC1
activation [13]: -3.32% (inactive) | Potency [11]: inactive | Potency [12]: inactive

O[C@@H]1[C@@H](O)[C@H](OC/C=C/c2ccccc2)O[C@H](CO[C@@H]2OC[C@H](O)[C@H](O)[C@H]2O)[C@H]1O
Potency [11]: inactive | Potency [12]: inactive

CCCCCCCCCCCCCCCCCCCCCC(=O)O
Potency [11]: inactive | Potency [12]: inactive

O=C(/C=C/c1ccc(O)c(O)c1)OC1[C@H](O)CC(O)(C(=O)O)C[C@@H]1O (some centres not stated)
Potency [11]: inactive | Potency [12]: inactive

C=C(C)C1CC=C(C)C(O)C1 (configuration not stated)
outcome [14]: inactive | Potency [11]: inactive | Potency [12]: inactive

Cc1ccc(-n2nccn2)c(C(=O)N2CCN(c3nc4cc(Cl)ccc4o3)CC[C@H]2C)c1
Potency [1]: inactive
